This note sets out measurements from PubChem BioAssay AID588856 (National Center for Advancing Translational Sciences (NCATS), 2011).

Several values for one entry are separate records, joined by “and”; a condition that tells them apart may be missing. Equal values may be shown once. About 3,100 (0.76%) of roughly 410,000 compounds were called active. A call without a number means that no potency is given here. This is one part of a sample in which actives are shown more often than they occur. The call rests on the fitted dose curve; in most records, active means well fitted cell-killing curve with a large enough effect; inactive means no such curve, though single readings can be large or run the other way. Some structures have more than one record in an assay (separate samples or runs), and their calls can disagree.
Potency means the concentration at half of the fitted maximal effect.

This experiment in a line: qHTS for Inhibitors of TGF-b: Cytotox Counterscreen. The following applies: HepG2 CAGA-GFP viability, ATP luminescence, 18 h; series mostly up to 46.1 µM. The method, boiled down:
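HepG2 CAGA-GFP cells (1000/well, DMEM with 1% FBS) received compound, then TGF-beta at 500 pg/mL final, and were incubated 18 hours at 37 degrees C. Viability was read by CellTiter-Glo luminescence. Media-only wells were set as complete cell-killing and DMSO as no toxicity.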
In general terms: Quantitative high-throughput screening tests each substance at several concentrations.
Take `CC1(C)C=Cc2c(ccc(C(=O)/C=C/c3ccccc3)c2O)O1`: the Potency entry was “inactive”.

Take `CS(=O)c1ccc(/C=C2\C=Cc3ccccc32)cc1` (stereo not drawn): the Potency entry is “inactive”.

As to `Cc1ccc(S(=O)(=O)NCC2CCC(C(=O)N3CCOCC3)CC2)cc1` (stereo not drawn), the Potency result was “inactive”.

On to `CCc1ccc2nc(N(CCCN(C)C)C(=O)c3ccc4c(c3)OCCO4)sc2c1`, for which the Potency is 11.2 µM (active). For the molecule `Cc1ccc(S(=O)(=O)N2CCN(c3nc(-n4cnc5ccccc54)nc4ccccc34)CC2)cc1`, the Potency entry is “inactive”. For `COc1ccc(/C=C/c2noc(-c3ccccc3O)n2)cc1OC` the value was “inactive”; for `CC(C)Cn1c(C2CC(=O)N(c3ccccc3Cl)C2)nc2ccccc21` (stereo not drawn), “inactive”; for `CN(C)c1cccc2ccccc12`, “inactive”. For `O=C(CCl)Nc1cccc(CP(=O)(c2ccccc2)c2ccccc2)c1` the value was 15.8 µM (active); for `COc1ccc(CNC(=O)C2=Cc3cccc(OC)c3OC2)cc1OC`, “inactive”; for `CCCc1cc(-c2nc(-c3ccc(C)cc3)cs2)ccn1`, 10 µM (active). For `O=C(Nc1nc2ccc(F)cc2s1)c1nc(SCc2ccccc2F)ncc1Cl` the value was “inactive”; for `COc1cc(Cl)ccc1Nc1ncc(C(=O)N2CCN(c3ccccc3OC)CC2)c2ccccc12`, “inactive”.

As to `O=C(Nc1ccc(F)cc1F)c1ccc2c(=O)n3c(nc2c1)CCCCC3`, the Potency entry is “inactive”. `CCc1nc2c(OCc3ccc(Cl)cc3Cl)cccn2c1N(C)C(=O)C(C)C`: the Potency entry is “inactive”.

Consider `c1ccc2[nH]c(-c3nc4ccccc4[nH]3)nc2c1`, for which the Potency was 10 µM (active). As for `COc1ccc(C(=O)NCC(c2ccco2)N2CCc3ccccc32)cc1OC` (stereo not drawn), the Potency result is “inactive”. `Cc1c(NC(=O)Nc2ccc(F)c(Cl)c2)c(=O)n(-c2ccccc2)n1C`: the Potency entry was “inactive”. The value for `Cc1nc2nc(SCC(=O)NC3CCC(C)CC3)nn2c(C)c1Cc1ccccc1Cl` (stereo not drawn) was “inactive”; that for `O=C1OC(C(=O)Nc2cccc(Br)c2)Cc2ccccc21` (stereo not drawn) was “inactive”; that for `O=C1C[C@@H](c2ccc3ccccc3c2)N1S(=O)(=O)c1ccccc1[N+](=O)[O-]` was “inactive”. The value for `CCCCC(=O)N(C)c1c(CC)nc2c(OCc3ccc(S(C)(=O)=O)cc3)cccn12` was “inactive”.

With `Cc1ccccc1CN1CCC(CNC(=O)c2cc3ccc4cccnc4c3[nH]2)CC1`, the Potency was 12.6 µM (active). Turning to `Nc1nc(N)c(N=O)c(N)n1`, the Potency result is “inactive”.

With `CC(C)(C)c1ccc(S(=O)(=O)Nc2ccc(O)c(Sc3nc4ccccc4s3)c2)cc1`, the Potency entry was “inactive”.

Turning to `Cn1c(=O)c(=O)n(C)c2cc(NC(=O)c3ccccc3Br)ccc21`, the Potency result is “inactive”. The value for `Cc1ccc(C(=O)Nc2ccc(C(=O)O)cc2)cc1S(=O)(=O)Nc1ccccc1` was “inactive”; that for `CCC1CCCCN1CCCNC(=O)c1cc2c(Cl)nc3ccccc3c2s1` (stereo not drawn) was “inactive and 12.6 µM (active)”. In the case of `CCn1c2ccccc2c2cc(NC(=O)COc3ccc(C)cc3C)ccc21`, the Potency result is “inactive”.

For the molecule `COc1ccc(CN2CCC(=O)c3ccccc3S2(=O)=O)cc1`, the Potency entry is “inactive”. The value for `O=C1NC(Nc2nc3ccccc3s2)(C(F)(F)F)C(=O)N1C1CCCCC1` (stereo not drawn) was 11.2 µM (active); that for `COc1ccc(-n2nnc(-c3nsc(NC(=O)c4ccc(C)c(C)c4)n3)c2C)cc1Cl` was “inactive”. The value for `COC(=O)c1cc(S(=O)(=O)N2CCN(c3cc(Cl)ccc3C)CC2)c[nH]1` was “inactive”; that for `C=C1CCN(C(CC(C)C)C(=O)N2CCOCC2)S(=O)(=O)c2ccccc21` (stereo not drawn) was “inactive”. Turning to `OC[C@@H]1O[C@H](n2cnc3c(SCc4ccccc4)ncnc32)[C@H](O)[C@H]1O`, the Potency entry is “inactive”. The value for `CC(C)(C)c1ccc(C(=O)Nc2ccc3c(c2)CCCN3C(=O)c2cccs2)cc1` was “inactive”; that for `Cc1ccc(S(=O)(=O)/N=C2\C=C(NS(=O)(=O)c3ccc(C)cc3)C(=O)c3ccccc32)cc1` was “inactive”; that for `CCN(CC)c1ccc(NC(=O)CN2CCN(CC(=O)Nc3ccc(Cl)cc3)CC2)cc1` was “inactive”. Regarding `CN(C(=O)CSc1nc2ccc(NC(=O)COc3ccccc3)cc2s1)c1ccccc1`, the Potency entry was “inactive”. For the molecule `NC(=O)C1CCN(C(=O)c2cccc(NC(=O)c3nsc4ccccc34)c2)CC1`, the Potency entry was “inactive”. For `Cc1nc2c(OCc3ccc(Cl)cc3)cccn2c1N(C)Cc1cccs1` the value was “inactive”; for `OC(CBr)C[n+]1cccc2cc(Br)ccc21` (stereo not drawn), “inactive”. On to `Cc1ccsc1/C=N/NC(=O)Cc1cc(=O)[nH][nH]1`, for which the Potency result is “inactive”. For `FC(F)(F)c1cc(Nc2nc3ccccc3c3nncn23)ccc1Cl` the value was “inactive”.

On to `Cc1c(C)n(Cc2ccc(Cl)cc2)c2ccc(C(=O)N3CCN(c4ccccc4F)CC3)cc12`, for which the Potency entry was “inactive”. For the molecule `O=C(C1COc2ccccc2O1)N(Cc1cccnc1)c1nc2c(F)cc(F)cc2s1` (stereo not drawn), the Potency result is “inactive”. For `COc1ccc(C(=O)/C=C/c2cccnc2)c(OC)c1` the value was 15.8 µM (active); for `O=C(Nc1cccc(-c2cccc(Cl)c2)c1)C1CCN(C2CCC2)CC1`, “inactive”; for `COc1ccc(C(CCN(Cc2ccc(OC)c(OC)c2)C(=O)CCl)c2ccccc2)cc1` (stereo not drawn), 11.2 µM (active). As to `CCOC(=O)c1c(NC(=O)c2cc(-c3ccc(Cl)cc3)on2)sc2c1CCCC2`, the Potency result is “inactive”.

In the case of `CCCCOc1ccc(CN2C(=O)C(=O)c3cc(Br)cc(C)c32)cc1OC`, the Potency was 15.8 µM (active).

Take `CSc1nnc(NC(=O)c2nc(S(=O)(=O)Cc3ccc(C)cc3)ncc2Cl)s1`: the Potency was 15.8 µM (active). Regarding `CCN(CCCCOC(=O)c1ccc(OC)c(OC)c1)C(C)Cc1ccc(OC)cc1` (stereo not drawn), the Potency entry is “inactive”. The value for `O=S(=O)(c1ccc(Br)cc1)N1CCC(c2nc3ccccc3[nH]2)CC1` was “inactive”. In the case of `Cc1cc[n+](C2CCCCC2)cc1`, the Potency entry is “inactive”. Turning to `CCCOc1ccc(NC(=O)CC2C(=O)N(c3ccccc3)C(=O)N2Cc2ccco2)cc1` (stereo not drawn), the Potency entry is “inactive”. For `NCCCNC(=S)NCCCN(Cc1ccc(Cl)cc1)c1ccc(Br)cn1` the value was “inactive and 17.8 µM (active)”; for `N#Cc1ccc[n+](CC(=O)c2ccc(O)c(O)c2)c1`, “inactive”. On to `Fc1ccc(Nc2nc(SCc3ccccc3Cl)nc3ccccc23)cc1`, for which the Potency is 17.8 µM (active). For `Cn1c(SCC(=O)Nc2cccc(NC(=O)c3cccs3)c2)nnc1-c1ccncc1` the value was “inactive”; for `O=C(/C=C/c1ccccc1)Nc1cc(-c2nc3cc(Cl)ccc3o2)ccc1Cl`, “inactive”; for `COc1ccc(CCC(=O)NCCc2csc(-c3ccc(Cl)cc3)n2)cc1`, “inactive”.

Consider `COc1ccc(-c2onc(C)c2C)cc1S(=O)(=O)NCCc1ccccc1`, for which the Potency entry was “inactive”.
